Test results: PubChem BioAssay AID1159580 (chemical genetic matrix, 2015)
Values joined by “and” are separate entries in the source; they are usually repeats but may differ in a detail not shown here. Equal entries are not always repeated. About 2,000 (36%) of roughly 5,500 compounds were called active. Roughly 18% stayed inconclusive and do not appear here. No stated cut-off is given here; in the data, active means normalized growth mostly below about 0.91 (no sharp cut-off); inconclusive means no clear call, values can overlap the other calls; inactive means mostly above about 0.92. Some of the results follow.

Test: chemical genetic growth profiling, strain panel (AID 1159580);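 further: tested at 20 µM; growth read once vehicle control cultures reached saturation at 30 °C; 1 = growth at the plate median or of vehicle wells; lower values mean less growth of the strain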
Details: growth OD

Measured: normalized growth

O=c1n(CCCN2CCN(c3cccc(Cl)c3)CC2)nc2ccccn12
inactive: S. cerevisiae deletion strains, locus YJR066W, strain TOR1, active compounds read low 0.943 | S. cerevisiae deletion strains, locus YJR075W, strain HOC1, active compounds read low 0.94 and 0.981 | S. cerevisiae deletion strains, locus YKL009W, strain mrt4, active compounds read low 0.967 | S. cerevisiae deletion strains, locus YKL068W, active compounds read low 0.989 | S. cerevisiae deletion strains, locus YKL085W, strain MDH1 (second series), active compounds read low 0.992 | S. cerevisiae deletion strains, locus YKL085W, strain MDH1, active compounds read low 0.992 | S. cerevisiae deletion strains, locus YKL160W, strain elf1, active compounds read low 0.986 | S. cerevisiae deletion strains, locus YKL190W, strain CNB1, active compounds read low 0.986 | S. cerevisiae deletion strains, locus YKR001C, strain vps1, active compounds read low 0.972 | S. cerevisiae deletion strains, locus YKR026C, strain gcn3, active compounds read low 0.984 | S. cerevisiae deletion strains, locus YKR091W, strain srl3, active compounds read low 0.993 | S. cerevisiae deletion strains, locus YLL001W, strain dnm1, active compounds read low 0.986 | S. cerevisiae deletion strains, locus YLL026W, active compounds read low 0.986 | S. cerevisiae deletion strains, locus YLL041C, strain sdh2, active compounds read low 0.994 | S. cerevisiae deletion strains, locus YLR027C, strain aat2, active compounds read low 0.979 | S. cerevisiae deletion strains, locus YLR039C, strain RIC1, active compounds read low 0.975 | S. cerevisiae deletion strains, locus YLR058C, strain SHM2, active compounds read low 0.964 | S. cerevisiae deletion strains, locus YLR102C, strain apc9, active compounds read low 0.993 | S. cerevisiae deletion strains, locus YLR113W, strain HOG1, active compounds read low 1 | S. cerevisiae deletion strains, locus YLR221C, strain rsa3, active compounds read low 0.985 | S. cerevisiae deletion strains, locus YLR258W, strain gsy2, active compounds read low 0.99 | S. cerevisiae deletion strains, locus YLR262C, strain YPT6 (second series), active compounds read low 0.965 | S. cerevisiae deletion strains, locus YLR262C, strain YPT6, active compounds read low 0.948 | S. cerevisiae deletion strains, locus YLR268W, strain sec22, active compounds read low 0.98 | S. cerevisiae deletion strains, locus YLR320W, strain mms22, active compounds read low 0.966 | S. cerevisiae deletion strains, locus YLR330W, strain CHS5, active compounds read low 0.989 | S. cerevisiae deletion strains, locus YLR342W, strain FKS1 (second series), active compounds read low 1.04 | S. cerevisiae deletion strains, locus YLR342W, strain FKS1, active compounds read low 0.983 | S. cerevisiae deletion strains, locus YLR357W, strain rsc2, active compounds read low 0.932 | S. cerevisiae deletion strains, locus YLR370C, strain arc18, active compounds read low 0.982 | S. cerevisiae deletion strains, locus YLR371W, strain rom2, active compounds read low 0.994 | S. cerevisiae deletion strains, locus YLR384C, strain iki3, active compounds read low 0.983 | S. cerevisiae deletion strains, locus YLR418C, strain cdc73, active compounds read low 1 | S. cerevisiae deletion strains, locus YML016C, strain PPZ1, active compounds read low 0.98 | S. cerevisiae deletion strains, locus YML032C, strain rad52, active compounds read low 0.979 | S. cerevisiae deletion strains, locus YML120C, strain ndi1, active compounds read low 0.977 | S. cerevisiae deletion strains, locus YML124C, strain tub3, active compounds read low 0.989 | S. cerevisiae deletion strains, locus YMR058W, strain fet3, active compounds read low 0.976 | S. cerevisiae deletion strains, locus YMR078C, strain ctf18, active compounds read low 0.995 | S. cerevisiae deletion strains, locus YMR125W, strain sto1, active compounds read low 0.969 | S. cerevisiae deletion strains, locus YMR129W, active compounds read low 0.984 | S. cerevisiae deletion strains, locus YMR205C, strain PFK2, active compounds read low 0.964 | S. cerevisiae deletion strains, locus YMR223W, strain ubp8, active compounds read low 1.01 | S. cerevisiae deletion strains, locus YMR231W, strain pep5, active compounds read low 0.989 | S. cerevisiae deletion strains, locus YMR263W, strain SAP30, active compounds read low 0.983 | S. cerevisiae deletion strains, locus YMR307W, strain GAS1, active compounds read low 1.08 and 1.01 | S. cerevisiae deletion strains, locus YNL067W, strain RPL9B, active compounds read low 0.969 | S. cerevisiae deletion strains, locus YNL071W, strain lat1, active compounds read low 0.963 | S. cerevisiae deletion strains, locus YNL153C, strain GIM3, active compounds read low 0.945 | S. cerevisiae deletion strains, locus YNL175C, strain NOP13, active compounds read low 0.999 | S. cerevisiae deletion strains, locus YNL183C, strain NPR1, active compounds read low 0.943 | S. cerevisiae deletion strains, locus YNL197C, strain WHI3, active compounds read low 1 | S. cerevisiae deletion strains, locus YNL209W, strain ssb2, active compounds read low 0.989 | S. cerevisiae deletion strains, locus YNL224C, strain SQS1, active compounds read low 0.998 | S. cerevisiae deletion strains, locus YNL233W, strain BNI4, active compounds read low 0.956 | S. cerevisiae deletion strains, locus YNL248C, strain rpa49, active compounds read low 0.976 | S. cerevisiae deletion strains, locus YNL250W, strain rad50, active compounds read low 0.973 | S. cerevisiae deletion strains, locus YNL271C, strain bni1, active compounds read low 0.986 | S. cerevisiae deletion strains, locus YNL298W, strain CLA4, active compounds read low 0.999 | S. cerevisiae deletion strains, locus YNL307C, strain MCK1, active compounds read low 0.993 | S. cerevisiae deletion strains, locus YNL322C, strain KRE1 (second series), active compounds read low 0.964 | S. cerevisiae deletion strains, locus YNL322C, strain KRE1, active compounds read low 0.997 | S. cerevisiae deletion strains, locus YNR049C, strain mso1, active compounds read low 0.979 | S. cerevisiae deletion strains, locus YNR052C, strain pop2, active compounds read low 0.992 | S. cerevisiae deletion strains, locus YOL006C, strain TOP1, active compounds read low 0.781 | S. cerevisiae deletion strains, locus YOL012C, strain htz1 1.02 | S. cerevisiae deletion strains, locus YOL147C, strain pex11, active compounds read low 0.992 | S. cerevisiae deletion strains, locus YOR001W, strain rrp6, active compounds read low 0.991 | S. cerevisiae deletion strains, locus YOR061W, strain CKA2, active compounds read low 0.965 | S. cerevisiae deletion strains, locus YOR069W, strain VPS5, active compounds read low 0.987 | S. cerevisiae deletion strains, locus YOR070C, strain gyp1, active compounds read low 0.974 | S. cerevisiae deletion strains, locus YOR080W, strain dia2, active compounds read low 0.975 | S. cerevisiae deletion strains, locus YOR083W, strain WHI5 (second series), active compounds read low 1.02 | S. cerevisiae deletion strains, locus YOR083W, strain WHI5, active compounds read low 0.984 | S. cerevisiae deletion strains, locus YOR106W, strain vam3, active compounds read low 0.977 | S. cerevisiae deletion strains, locus YOR136W, strain idh2, active compounds read low 0.983 | S. cerevisiae deletion strains, locus YOR144C, strain elg1, active compounds read low 0.996 | S. cerevisiae deletion strains, locus YOR184W, strain ser1, active compounds read low 0.992 | S. cerevisiae deletion strains, locus YOR231W, strain MKK1, active compounds read low 1 | S. cerevisiae deletion strains, locus YOR265W, strain rbl2, active compounds read low 0.969 | S. cerevisiae deletion strains, locus YOR270C, strain vph1, active compounds read low 0.902 | S. cerevisiae deletion strains, locus YOR290C, strain snf2, active compounds read low 0.939 | S. cerevisiae deletion strains, locus YOR316C, strain cot1, active compounds read low 0.99 | S. cerevisiae deletion strains, locus YPL051W, strain arl3, active compounds read low 0.982 | S. cerevisiae deletion strains, locus YPL078C, strain atp4, active compounds read low 0.975 | S. cerevisiae deletion strains, locus YPL106C, strain sse1, active compounds read low 0.971 | S. cerevisiae deletion strains, locus YPL240C, strain hsp82, active compounds read low 0.984 | S. cerevisiae deletion strains, locus YPL241C, strain CIN2, active compounds read low 0.997 | S. cerevisiae deletion strains, locus YPL256C, strain CLN2, active compounds read low 1.01 | S. cerevisiae deletion strains, locus YPR119W, strain clb2, active compounds read low 0.99 | S. cerevisiae deletion strains, locus YPR141C, strain kar3, active compounds read low 0.984 | S. cerevisiae deletion strains, locus YPR163C, strain tif3, active compounds read low 0.991 | S. cerevisiae deletion strains, locus YPR167C, strain met16, active compounds read low 1 | S. cerevisiae deletion strains, strain wtn01, active compounds read low 1.03 | S. cerevisiae strains, strain wild type, active compounds read low 0.979
